From PubChem BioAssay (NCI)
“And” between values parts separate entries of the source, which are not always exact repeats. Identical values can stand only once. This is part of a sample that, as a whole, favours compounds with a hit. Of some 83,000 tested, about 20% had one in any assay.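 Results are percent growth after 48 hours of single-concentration exposure. 100 means growth as in untreated cells, lower positive values show inhibition; negative values down to -100 show cell death.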 The source made the active and inactive calls. The calls were made as follows: active = growth percent below 10; inactive = the rest.

What was measured:
Test in all cases: NCI-60 one-dose screen, 48 h (100 = growth as untreated, 0 = no growth, -100 = all killed)
Conditions in all cases: 10 µM unless noted
[1] = test system: DU-145 prostate
[2] = test system: K-562 leukemia
[3] = test system: MALME-3M melanoma
[4] = test system: MDA-MB-231 breast
[5] = test system: RXF 393 renal
[6] = test system: SF-268 CNS
[7] = test system: SF-295 CNS
[8] = test system: SF-539 CNS
[9] = test system: UACC-257 melanoma
[10] = test system: M14 melanoma
[11] = test system: HCT-15 colon
[12] = test system: HT29 colon
[13] = test system: SNB-75 CNS
[14] = test system: SNB-19 CNS
[15] = test system: U251 CNS
[16] = test system: PC-3 prostate
[17] = test system: SK-MEL-5 melanoma
[18] = test system: UACC-62 melanoma
[19] = test system: LOX IMVI melanoma
[20] = test system: SK-MEL-28 melanoma

Compound | growth [1] | growth [2] | growth [3] | growth [4] | growth [5] | growth [6] | growth [7] | growth [8] | growth [9] | growth [10] | growth [11] | growth [12] | growth [13] | growth [14] | growth [15] | growth [16] | growth [17] | growth [18] | growth [19] | growth [20]
CC[C@H](C)[C@H](NC(=O)CN(C)C)C(=O)N(C)[C@H](C[C@@H](OC(C)=O)c1nc(C(=O)NC23C4C5C2C2C3C4C52C(=O)OC)cs1)C(C)C (stereo not given in full) | 2.37% (active) | 7.65% (active) | 35.1% (inactive) | 1.39% (active) | 2.8% (active) | 21.1% (inactive) | 9.98% (active) | -1.99% (active) | 49.2% (inactive) | -35.8% (active) | 14.7% (inactive) | 2.31% (active) | 30.1% (inactive) | 40.2% (inactive) | 16.7% (inactive) | 25.6% (inactive) | 5.45% (active) | 29.9% (inactive) | 15.3% (inactive) | 61.5% (inactive)
Cc1ccc(P(=O)(O)O)cc1 | 116% (inactive) | 98.9% (inactive) | 96% (inactive) | 98.6% (inactive) | 98.8% (inactive) | 109% (inactive) | 100% (inactive) | 94.2% (inactive) | 103% (inactive) | 104% (inactive) | 107% (inactive) | 109% (inactive) | 107% (inactive) | 97.9% (inactive) | 101% (inactive) | 107% (inactive) | 107% (inactive) | 98.6% (inactive) | 104% (inactive) | 112% (inactive)
Cc1cc[c-]cc1.Fc1c[c-]c(-c2ccccn2)c(F)c1.N#CCC[PH+](CCC#N)c1ccccc1.[Pt+2] | 57.6% (inactive) | 11.6% (inactive) | 0.385% (active) | 13.7% (inactive) | -36% (active) | 46% (inactive) | 85.2% (inactive) | 48.3% (inactive) | 62.4% (inactive) | 21.9% (inactive) | 22.1% (inactive) | 37.2% (inactive) | 49.9% (inactive) | 62.3% (inactive) | 56.9% (inactive) | 29.4% (inactive) | 68.6% (inactive) | 9.83% (active) | -2.55% (active) | 42.7% (inactive)
C=C[Se]CC(=O)/C=C/c1ccccc1 | 87.5% (inactive) | 93.9% (inactive) | 97.5% (inactive) | 94.3% (inactive) | 114% (inactive) | 94.8% (inactive) | 3.93% (active) | 95.2% (inactive) | 92.7% (inactive) | 73.5% (inactive) | 96.3% (inactive) | 80.7% (inactive) | 49.4% (inactive) | 31.3% (inactive) | 26.4% (inactive) | 29.1% (inactive) | 92.2% (inactive) | 92.4% (inactive) | 93.9% (inactive) | 96.1% (inactive)
CC[C@H](CC[C@@H](C)[C@H]1CC[C@H]2[C@@H]3CC[C@H]4C[C@]5(CC[C@]4(C)[C@H]3CC[C@]12C)OO[C@](C)(C(F)(F)F)O5)C(C)C | 97.2% (inactive) | 93.9% (inactive) | 86% (inactive) | 94.5% (inactive) | 106% (inactive) | 87.4% (inactive) | 94.6% (inactive) | 97.8% (inactive) | 95.3% (inactive) | 97.1% (inactive) | 97% (inactive) | 102% (inactive) | 66.7% (inactive) | 90.4% (inactive) | 100% (inactive) | 94.2% (inactive) | 99.4% (inactive) | 83.2% (inactive) | 92.9% (inactive) | 89.9% (inactive)
Oc1ccccc1C=NCCN=Cc1ccccc1O | 108% (inactive) | 112% (inactive) | 113% (inactive) | 101% (inactive) | 109% (inactive) | 97% (inactive) | 101% (inactive) | 106% (inactive) | 96.4% (inactive) | 102% (inactive) | 104% (inactive) | 108% (inactive) | 97.6% (inactive) | 98% (inactive) | 91.6% (inactive) | 95.1% (inactive) | 99.5% (inactive) | 98.8% (inactive) | 95.6% (inactive) | 103% (inactive)
C[C@]12CC[C@H]3[C@@H](C[C@@H]4SC(Nc5ccccc5)=N[C@@]45C/C(=N/O)CC[C@]35C)[C@@H]1CCC2=O | 29.8% (inactive) | 12.5% (inactive) | 83.8% (inactive) | 78.2% (inactive) | 28.8% (inactive) | 57.7% (inactive) | 55.7% (inactive) | 44.2% (inactive) | 99.9% (inactive) | 68.5% (inactive) | 44.3% (inactive) | 32.1% (inactive) | 76% (inactive) | 60.3% (inactive) | 37.5% (inactive) | 60.5% (inactive) | 84.5% (inactive) | 86% (inactive) | -4.53% (active) | 73.3% (inactive)
CCN1C(=O)CC(=O)N(CC)C1=S | 122% (inactive) | 107% (inactive) | 95.8% (inactive) | 107% (inactive) | 100% (inactive) | 101% (inactive) | 111% (inactive) | 96.9% (inactive) | 102% (inactive) | 105% (inactive) | 96.4% (inactive) | 92.1% (inactive) | 72.4% (inactive) | 101% (inactive) | 105% (inactive) | 100% (inactive) | 96.8% (inactive) | 95.5% (inactive) | 100% (inactive) | 105% (inactive)
CCC1(NC(=O)c2cc(F)c(F)c(F)c2F)C(=O)NC(=O)N(C(C)C)C1=O (stereo not given) | 143% (inactive) | -26.7% (active) | 90.4% (inactive) | 81.5% (inactive) | 79.8% (inactive) | 114% (inactive) | 107% (inactive) | 97.5% (inactive) | 70.4% (inactive) | 50% (inactive) | 12.4% (inactive) | 76.6% (inactive) | 88.4% (inactive) | 92.7% (inactive) | 90.6% (inactive) | 93% (inactive) | 64.7% (inactive) | 48.6% (inactive) | 42% (inactive) | 53.2% (inactive)
O=c1[nH]c(=O)[nH]c(=O)[nH]1 | 119% (inactive) | 65.2% (inactive) | 114% (inactive) | 122% (inactive) | 91.1% (inactive) | 116% (inactive) | 97.6% (inactive) | 104% (inactive) | 146% (inactive) | 111% (inactive) | 160% (inactive) | 115% (inactive) | 103% (inactive) | 98.1% (inactive) | 132% (inactive) | 148% (inactive) | 107% (inactive) | 113% (inactive) | 129% (inactive) | 135% (inactive)
CN(C)c1ccc(N)cc1 | 113% (inactive) and 58.4% (inactive) | 83.7% (inactive) and 44.9% (inactive) | 115% (inactive) and 95.7% (inactive) | 88% (inactive) and 58.6% (inactive) | 109% (inactive) and 84.7% (inactive) | 97.9% (inactive) and 65.8% (inactive) | 110% (inactive) and 59.9% (inactive) | 104% (inactive) and 67% (inactive) | 92.5% (inactive) and 4.45% (active) | 101% (inactive) | 106% (inactive) and 83.6% (inactive) | 102% (inactive) and 37.4% (inactive) | 83.4% (inactive) and 62.8% (inactive) | 99.5% (inactive) and 47.8% (inactive) | 98.2% (inactive) and 17.5% (inactive) | 81.3% (inactive) and 50.8% (inactive) | 96.4% (inactive) and 44.5% (inactive) | 89% (inactive) and 43.3% (inactive) | 94.2% (inactive) and 27.2% (inactive) | 115% (inactive) and 73.2% (inactive)
CC[CH2][Sn]([Cl])([Cl])[CH2]CC.Oc1ccccc1C=NCCN=Cc1ccccc1O | 81.3% (inactive) and 76.9% (inactive) | 4.37% (active) and -23.9% (active) | 4.96% (active) and -43.8% (active) | 38.7% (inactive) and 28.5% (inactive) | 51.7% (inactive) and 1.58% (active) | 49.7% (inactive) and 20.3% (inactive) | 93.2% (inactive) | 59.9% (inactive) and 37.8% (inactive) | 51.4% (inactive) and 5.28% (active) | 69.6% (inactive) and 39% (inactive) | 59.8% (inactive) and 60.4% (inactive) | 79.1% (inactive) and 58.3% (inactive) | 50.7% (inactive) | 79.2% (inactive) and 67.5% (inactive) | 26% (inactive) and -21.6% (active) | 84.9% (inactive) and 70.9% (inactive) | 60.1% (inactive) and 50% (inactive) | 39.8% (inactive) and 32.3% (inactive) | 17.4% (inactive) and -11.1% (active) | 48.3% (inactive) and 45.7% (inactive)
O=C1CN2CCC1CC2 | 103% (inactive) | 93.9% (inactive) | 102% (inactive) | 108% (inactive) | 111% (inactive) | 99% (inactive) | 99.9% (inactive) | 97.8% (inactive) | 109% (inactive) | 104% (inactive) | 97% (inactive) | 99.5% (inactive) | 102% (inactive) | 104% (inactive) | 101% (inactive) | 104% (inactive) | 103% (inactive) | 104% (inactive) | 104% (inactive) | 119% (inactive)
CC(=O)OC1CC2(O)C(CCC3(C)C(c4ccc(=O)oc4)CCC32O)C2(C)CCC(OC3OC(CO)C(O)C(O)C3O)C=C12 (stereo not given) | -100% (active) | -30.4% (active) | -43.7% (active) | -20.3% (active) | -45% (active) | -97.4% (active) | -62.2% (active) | -97.9% (active) | -62.3% (active) | -78% (active) | -85.2% (active) | -55% (active) | -61.4% (active) | -94% (active) | -92.1% (active) | -55.2% (active) | -91.9% (active) | -65.6% (active) | -85.4% (active) | -31.7% (active)
